Most compounds without a hit are left out; they make up all but 9.2% or so of the library.
Rab9 prom act = Rab9 promoter activation; Huh7 Rab9 promoter-luciferase reporter, luminescence, 24 h; Potency, µM (highest dose often 9.22 µM), for the others: at the top dose activation, negative = inhibition, most hits filed as activators; 320,000 compounds, 2.8% hits; AID 485297; note: % of control where 0% means no effect; nearly all actives have a fitted effect of over 60% in size
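Huh7 reporter line, Rab9 promoter upstream of luciferase. Compound exposure 24 h at 37 °C in reduced-serum medium with 10% FBS. Read-out: luminescence.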
FLuc counter = firefly luciferase modulation, counter-screen for miR-21 project; P08659; purified FLuc, Km substrates, luminescence inhibition; Potency, µM (titrated, usually from 57.5 µM), for inactives: top-dose activity change, negative = inhibition, usual class: inhibitors; 360,000 compounds, 6.9% hits; AID 588342;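 note: plate controls were vehicle for no effect and reference inhibitor for full effect; nearly all actives have a fitted effect of over 55% in size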
Target sequence (P08659 whole entry, looked up): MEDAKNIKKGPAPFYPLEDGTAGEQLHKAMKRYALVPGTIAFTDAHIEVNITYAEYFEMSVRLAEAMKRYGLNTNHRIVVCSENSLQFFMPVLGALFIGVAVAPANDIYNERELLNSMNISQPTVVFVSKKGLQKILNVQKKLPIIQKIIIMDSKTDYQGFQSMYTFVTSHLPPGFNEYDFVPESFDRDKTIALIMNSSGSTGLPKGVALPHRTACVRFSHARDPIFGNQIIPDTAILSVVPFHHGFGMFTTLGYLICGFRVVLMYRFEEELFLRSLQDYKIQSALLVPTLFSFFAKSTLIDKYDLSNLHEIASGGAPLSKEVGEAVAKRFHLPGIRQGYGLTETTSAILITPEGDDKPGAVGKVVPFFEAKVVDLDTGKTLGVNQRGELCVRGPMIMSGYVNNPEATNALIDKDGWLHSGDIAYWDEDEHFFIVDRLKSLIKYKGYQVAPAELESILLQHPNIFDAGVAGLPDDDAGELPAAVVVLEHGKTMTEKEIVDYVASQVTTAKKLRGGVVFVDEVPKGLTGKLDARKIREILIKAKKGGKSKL
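Purified P. pyralis luciferase (10nM final) with 10uM D-luciferin and 10uM ATP (Km levels) in 50mM Tris acetate pH 7.5, 10mM Mg acetate, 0.01% Tween-20, 0.05% BSA; qHTS 6-point titration, ~60 µM downward; luminescence read.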
SMN2 splice up = increases expression of the SMN2 splice variant; HEK293 SMN2-luciferase splicing reporter, luminescence, 30-36 h; Potency, µM (series often up to 46.1 µM), for the others: at the top dose activity change, positive = activation, most hits filed as activators; 210,000 compounds, 2.8% hits; note: % of control where 0% means no effect; nearly all actives have a fitted effect of over 55% in size
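HEK293 cells carry an SMN2 […]–luciferase reporter in which exon 7 inclusion puts luciferase in frame. Cells were plated 10-12 h before compound addition, then incubated 30-36 h at 37C. ONE-Glo luminescence was read; sodium butyrate at 4.5 mM final served as control.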
ELG1 genotox = genotoxicity induction in ELG1-luciferase HEK293T cells. HEK293T ELG1-luciferase reporter, luminescence, 16 h. Potency, µM (top dose mostly 46 µM), for inactives: top-dose activity change, positive = activation, actives largely listed as activators. 330,000 compounds, 1.3% hits. AID 504466; note: % of control where 0% means no effect; nearly all actives have a fitted effect of over 60% in size
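ELG1-luciferase HEK293T cells, 2,000/well; compound pinned in; 16 hr, 37 °C, 5% CO2; ONE-Glo, 30 min RT; luminescence on CCD imager.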
ELG1 DNA repair = inhibitors of ELG1-dependent DNA repair in HEK293T cells | HEK293T ELG1-luciferase reporter, luminescence, 16 h; DNA damage induced by 5-fluorouridine | Potency, µM (doses to about 46.1 µM), for inactives: at the top dose activity change, negative = inhibition, actives largely listed as inhibitors | 330,000 compounds, 2.3% hits | AID 504467; note: % is set by controls: 0 for no effect and ±100 for the full control effect; nearly all actives have a fitted effect of over 55% in size
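Cells (2,000 per well) received 5-fluorouridine plus test compound or DMSO and were incubated 16 hr at 37 °C, 5% CO2. Luciferase activity was read by luminescence 30 min after ONE-Glo addition; signal suppression marked inhibition of damage-induced ELG1 function.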
NPC1 promoter act = activates the NPC1 promoter | Huh7 NPC1 promoter luciferase reporter, 24 h | AID 485313 | Potency, µM (highest dose often 9.22 µM), inactives show at the top dose activation, actives largely listed as activators | 320,000 compounds, 2.4% hits; note: % of control where 0% means no effect; nearly all actives have a fitted effect of over 60% in size
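Luminescence read-out of NPC1 promoter-driven luciferase in stably transfected Huh7 cells; compounds delivered in DMSO and left 24 h at 37C, 5% CO2, qHTS titration format.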
Active calls of the source: *; ! = not confirmed by another sample; [ ] = another dose, or the depositor's remark. Calls come from the whole dose curve; as a rule, active = well fitted curve in the direction sought with a large enough effect; inconclusive = small, poorly fitted or top-dose-only effect, or another doubt; inactive = no such curve, though single readings can be large; an effect the other way counts as inactive or inconclusive. Potency is the fitted concentration of half-maximal effect.

`CCCCC(=O)N(CCOC)c1nnc(-c2ccccc2C)s1` gave Rab9 prom act -3%, FLuc counter 0%, SMN2 splice up -8%, ELG1 genotox -9%, ELG1 DNA repair inconclusive and NPC1 promoter act -2%.
N#CCC(=O)Nc1ccc(C(=O)OCC(=O)NC2CCCc3ccccc32)cc1 (stereo not given) was read as ELG1 genotox -1% and ELG1 DNA repair -7%.
`CCOC(=O)C1=NN(c2ccccc2)C(=O)/C1=C\c1ccc(N(C)C)cc1` gave Rab9 prom act -5%, FLuc counter -5%, SMN2 splice up -1%, ELG1 genotox 14%, ELG1 DNA repair inconclusive and NPC1 promoter act -1%.
For CCCOc1ccc(C(=O)N2CC3(CC(c4cccc(NC(=O)[C@@H]5CCC(=O)N5)c4)=NO3)C[C@H]2C(=O)NC2(C(N)=O)CC2)cc1 (stereo not given in full) the results were Rab9 prom act -5%, FLuc counter 5%, SMN2 splice up -4%, ELG1 genotox -1%, ELG1 DNA repair 8% and NPC1 promoter act 1%.
COc1ccc2cc(/C=C/C(=O)c3ccco3)c(Cl)nc2c1 was read as Rab9 prom act inconclusive, FLuc counter inconclusive, SMN2 splice up 2%, ELG1 genotox inconclusive, ELG1 DNA repair inconclusive and NPC1 promoter act inconclusive.
Screening CCCn1c(=O)c2[nH]c(-c3ccccc3)nc2n(CCC)c1=O returned SMN2 splice up 0%.
For CCC(C)(C)NC(=O)c1ccc(S(=O)(=O)N(C)c2ccccc2OC)cc1 the results were FLuc counter 0% and SMN2 splice up -15%.
Screening O=C(c1ccc(-c2nc3ccccc3s2)s1)N1CCOCC1 returned Rab9 prom act inconclusive, FLuc counter 0.38µM*, ELG1 genotox inconclusive, ELG1 DNA repair inconclusive and NPC1 promoter act 0.089µM*.
For COc1cc(/C=N/Nc2ccc(C(=O)O)cc2)cc(OC)c1OC the results were Rab9 prom act 2µM*, FLuc counter 11µM*, ELG1 genotox 16µM*, ELG1 DNA repair inconclusive and NPC1 promoter act 1.6µM*.
For Cc1ccc(S(=O)(=O)N(C)C)cc1NC(=O)COC(=O)/C=C/c1ccc2c(c1)OCO2 the results were Rab9 prom act 1%, FLuc counter 21µM*, SMN2 splice up 3%, ELG1 genotox 0%, ELG1 DNA repair 8% and NPC1 promoter act -1%.
CCN1C(=O)/C(=C/c2ccc(N3CCCC3)cc2)NC1=S was read as Rab9 prom act 0%, FLuc counter 19µM*, SMN2 splice up -18%, ELG1 genotox -3%, ELG1 DNA repair inconclusive and NPC1 promoter act -3%.
For CCOC(=O)N1CCC(NC(=O)c2ccc(N3CCC4(CC3)OCCO4)c([N+](=O)[O-])c2)CC1 the results were Rab9 prom act 3%, FLuc counter -8%, SMN2 splice up -69%, ELG1 genotox -12%, ELG1 DNA repair 16µM* and NPC1 promoter act -4%.
`CS(=O)(=O)C1=NSC2=NC(=O)/C(=C\c3ccc(OC(=O)c4ccco4)cc3)C(=N)N21` gave Rab9 prom act 17%, FLuc counter 24µM*, ELG1 genotox -3%, ELG1 DNA repair -4% and NPC1 promoter act 8%.
`Cc1ccc(/C=N/NC(=O)c2ccccc2OCc2ccc(F)cc2)o1` gave Rab9 prom act -4%, FLuc counter inconclusive, SMN2 splice up -24%, ELG1 genotox 2%, ELG1 DNA repair 18µM* and NPC1 promoter act 0%.
CCOc1cc(/C=C2\NC(=S)N(c3c(C)n(C)n(-c4ccccc4)c3=O)C2=O)ccc1O was read as Rab9 prom act -5%, FLuc counter -1%, SMN2 splice up 3%, ELG1 genotox 2%, ELG1 DNA repair -1% and NPC1 promoter act -4%.
`CCOC(=O)CC(=O)CSc1nc2ccc(C)cc2cc1C#N` gave Rab9 prom act 1%, FLuc counter -21%[2.3 µM], SMN2 splice up 25µM*, ELG1 genotox 16µM*, ELG1 DNA repair inconclusive and NPC1 promoter act 2%.
`N#C/C(=C/c1ccc(N2CCCCCC2)o1)c1cccc(F)c1` gave Rab9 prom act 4µM*, FLuc counter 5.4µM*, SMN2 splice up 13µM*, ELG1 genotox 5.8µM*, ELG1 DNA repair inconclusive and NPC1 promoter act 3.5µM*.
Screening c1ccc2sc(N3CN(CCN4CCOCC4)CN(c4nc5ccccc5s4)C3)nc2c1 returned Rab9 prom act 18%, FLuc counter -1%, SMN2 splice up -7%, ELG1 genotox 3%, ELG1 DNA repair 17% and NPC1 promoter act 14%.
COc1ccc(/C=N/n2cnc3c([nH]c4ccccc43)c2=O)cc1COc1ccccn1 was read as Rab9 prom act -2%, FLuc counter -6%, SMN2 splice up -27%, ELG1 genotox -12%, ELG1 DNA repair -2% and NPC1 promoter act 2%.
`O=[N+]([O-])c1ccc(/C=N/Nc2nc(NCc3ccccc3)nc(N3CCOCC3)n2)cc1` gave Rab9 prom act -3%, FLuc counter 0%, SMN2 splice up 1%, ELG1 genotox 0%, ELG1 DNA repair 7.3µM* and NPC1 promoter act 0%.
`O=C(c1cccc([N+](=O)[O-])c1)N1CCN(c2n[nH]c(=O)[nH]c2=O)CC1` gave Rab9 prom act -7%, FLuc counter -1%, ELG1 genotox -2%, ELG1 DNA repair 0% and NPC1 promoter act -5%.
`O=C(Nc1ccc(NC(=O)c2cc3ccccc3o2)cc1)c1ccccc1` gave FLuc counter -1% and SMN2 splice up -15%.
For O=C(OC1CCc2ccccc2C1=O)c1ccccc1O (stereo not given) the results were Rab9 prom act -5%, FLuc counter 12µM*, SMN2 splice up 5%, ELG1 genotox -32%, ELG1 DNA repair -3% and NPC1 promoter act -4%.
`NC(=O)c1ccccc1NC(=O)c1ccc2ccccc2c1` gave Rab9 prom act 0.56µM*, FLuc counter 0.54µM*, ELG1 genotox 2.3µM*, ELG1 DNA repair inconclusive and NPC1 promoter act 0.89µM*.
`COc1ccc(S(=O)(=O)N2CCCCC2)cc1NC(=O)c1cnc(C)cn1` gave Rab9 prom act -10%, FLuc counter -2%, ELG1 genotox -1%, ELG1 DNA repair -3% and NPC1 promoter act -2%.
Screening CCCOc1ccc(-c2nnn(CC(=O)OCC)n2)cc1 returned Rab9 prom act 2%, FLuc counter inconclusive, SMN2 splice up -15%, ELG1 genotox 1%, ELG1 DNA repair 7% and NPC1 promoter act 12%.

Screening data deposited in PubChem BioAssay by National Center for Advancing Translational Sciences (NCATS).
